Laboratory results: PubChem BioAssay (EPA / NIEHS)
The source holds several records for some structures; these can differ, active in one and inactive in another. The source made the active and inactive calls. Rule for the calls: active = hit-call score of the fitted dose curve at least 0.9, where 1 is the maximum; inactive = score below 0.9.

What was measured:
[1] = read-out: Interleukin-1 alpha (IL1a), IL1A (gene 3552); test: BSK_KF3CT_IL1a: BioMAP Diversity Plus: KF3CT Assay for Interleukin-1 alpha (IL1a) Biomarker Activity (AID 2283070); conditions: primary human keratinocytes with fibroblasts; actives raise or lower the signal
Procedure, shortened: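 Chemicals were dosed onto co-cultured human keratinocytes and foreskin fibroblasts, IL-1a was quantified by ELISA at 24 h, and activity was fitted in both directions relative to DMSO controls.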

[2] = read-out: TIMP metallopeptidase inhibitor 2 (TIMP2), TIMP2 (gene 7077); test: BSK_KF3CT_TIMP2: BioMAP Diversity Plus: KF3CT Assay for TIMP metallopeptidase inhibitor 2 (TIMP2) Biomarker Activity (AID 2283071); conditions: primary human keratinocytes with fibroblasts; actives raise or lower the signal
Procedure, shortened: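 Keratinocyte–fibroblast co-culture, 24 h exposure; TIMP-2 ELISA, DMSO-normalised bidirectional fit. Parallel SRB (0.1%, TCA-fixed, 560 nm) total-protein staining gauges cytotoxicity.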

[3] = read-out: Transforming growth factor beta 1 (TGFb1), TGFB1 (gene 7040); test: BSK_KF3CT_TGFb1: BioMAP Diversity Plus: KF3CT Assay for Transforming growth factor beta 1 (TGFb1) Biomarker Activity (AID 2283072); conditions: primary human keratinocytes with fibroblasts; actives raise or lower the signal
Procedure, shortened: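 Signal changes in either direction, relative to DMSO, define activity here. TGF-b1 is read by ELISA from a human keratinocyte-fibroblast co-culture 24 h post-dose.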

[4] = read-out: C-C motif chemokine 2 (Homo sapiens) (UniProt P13500); test: BSK_KF3CT_MCP1: BioMAP Diversity Plus: KF3CT Assay for Monocyte Chemoattractant Protein 1 (MCP1/CCL2) Biomarker Activity (AID 2283073); conditions: primary human keratinocytes with fibroblasts; actives raise or lower the signal
Procedure, shortened: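 Keratinocytes and foreskin fibroblasts were co-cultured, dosed with chemical, and sampled 24 h later. MCP-1 was quantified by ELISA, and the endpoint was analyzed with bidirectional fitting using DMSO as negative control.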

[5] = read-out: Matrix Metallopeptidase 9 (MMP9), MMP9 (gene 4318); test: BSK_KF3CT_MMP9: BioMAP Diversity Plus: KF3CT Assay for Matrix Metallopeptidase 9 (MMP9) Biomarker Activity (AID 2283074); conditions: primary human keratinocytes with fibroblasts; actives raise or lower the signal
Procedure, shortened: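 Human keratinocyte/foreskin fibroblast co-culture; compound added; 24 h; MMP-9 by ELISA; bidirectional fit vs DMSO baseline.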

[6] = read-out: urokinase plasminogen activator (uPA), PLAU (gene 5328); test: BSK_KF3CT_uPA: BioMAP Diversity Plus: KF3CT Assay for urokinase plasminogen activator (uPA) Biomarker Activity (AID 2283075); conditions: primary human keratinocytes with fibroblasts; actives raise or lower the signal
Procedure, shortened: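 ELISA readout of uPA, analyzed for signal gain or loss relative to DMSO, from a human primary keratinocyte–foreskin fibroblast co-culture measured 24 h after chemical treatment.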

[7] = read-out: CD40, CD40 (gene 958); test: BSK_LPS_CD40: BioMAP Diversity Plus: LPS Assay for CD40 Biomarker Activity (AID 2283076); conditions: primary human HUVEC with PBMC; actives raise or lower the signal
Procedure, shortened: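 CD40 signal, measured by ELISA, is fitted in both directions relative to DMSO vehicle. The system is an LPS-driven human vascular primary co-culture of endothelial cells and PBMC, sampled 24 h after compound addition.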

[8] = read-out: E-selectin (Homo sapiens) (UniProt P16581); test: BSK_LPS_Eselectin: BioMAP Diversity Plus: LPS Assay for Eselectin Biomarker Activity (AID 2283077); conditions: primary human HUVEC with PBMC; actives raise or lower the signal
Procedure, shortened: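 Signal of E-selectin, detected by ELISA, served as the endpoint; cells were umbilical vein endothelium with PBMC, read 24 h after treatment. DMSO defined baseline, and both increases and decreases were fitted.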

[9] = read-out: Interleukin-8 (IL8), CXCL8 (gene 3576); test: BSK_LPS_IL8: BioMAP Diversity Plus: LPS Assay for Interleukin-8 (IL8) Biomarker Activity (AID 2283078); conditions: primary human HUVEC with PBMC; actives raise or lower the signal
Procedure, shortened: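 Endothelial cells and PBMC from human donors are co-cultured, treated with chemicals and LPS, then assayed for IL-8 by ELISA after 24 h. Parallel SRB staining (0.1% SRB after 10% TCA fixation, 560 nm) flags cytotoxicity.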

[10] = BSK_LPS_SRB: Viability Assessment in the BioMAP Diversity Plus: LPS Assay (AID 2283079); conditions: primary human HUVEC with PBMC;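 note: total protein by sulforhodamine B absorbance as a cytotoxicity measure; measured one day after compound addition; fitted in both directions against DMSO so loss or gain of signal counts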
Procedure, shortened: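 Overt cytotoxicity was gauged by sulforhodamine B total-protein staining in a primary human vascular endothelial and mononuclear cell co-culture 24 h post-dosing. Activity was fitted in both directions relative to DMSO.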

[11] = read-out: Monocyte Chemoattractant Protein-1 (MCP1), CCL2 (gene 6347); test: BSK_LPS_MCP1: BioMAP Diversity Plus: LPS Assay for Monocyte Chemoattractant Protein-1 (MCP1) Biomarker Activity (AID 2283081); conditions: primary human HUVEC with PBMC; actives raise or lower the signal;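 for AC50: secreted MCP-1 protein quantified by ELISA in culture supernatant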
Procedure, shortened: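 LPS-stimulated HUVEC/PBMC co-culture; chemical, 24 h; MCP-1 by ELISA; bidirectional fit vs DMSO; cytotoxicity via SRB (0.1% stain, 10% TCA fix, 560 nm) in parallel wells.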

[12] = BSK_LPS_PGE2: BioMAP Diversity Plus: LPS Assay for Prostaglandin E2 (PGE2) Biomarker Activity (AID 2283082); conditions: primary human HUVEC with PBMC; actives raise or lower the signal;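 for AC50: secreted prostaglandin E2 measured by ELISA in LPS-stimulated co-culture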
Procedure, shortened: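 Endpoint derived from bidirectional curve fitting versus DMSO of ELISA-measured PGE2 in LPS-stimulated human primary vascular co-culture (HUVEC with PBMC) harvested at 24 h.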

[13] = read-out: Macrophage colony-stimulating factor (MCSF), CSF1 (gene 1435); test: BSK_LPS_MCSF: BioMAP Diversity Plus: LPS Assay for Macrophage colony-stimulating factor (MCSF) Biomarker Activity (AID 2283083); conditions: primary human HUVEC with PBMC; actives raise or lower the signal
Procedure, shortened: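 Compound is added to a human vascular primary co-culture of umbilical vein endothelium and blood mononuclear cells. After 24 h, M-CSF is quantified by ELISA. Signal changes are fitted in both directions against DMSO.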

[14] = read-out: Tissue Factor, F3 (gene 2152); test: BSK_LPS_TissueFactor: BioMAP Diversity Plus: LPS Assay for Tissue Factor Biomarker Activity (AID 2283084); conditions: primary human HUVEC with PBMC; actives raise or lower the signal
Procedure, shortened: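 In this co-culture system of umbilical vein endothelium with PBMC, stimulated with LPS, cell-surface CD142 is detected by ELISA at 24 h. Endpoint values derive from bidirectional fitting, DMSO serving as baseline.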

[15] = read-out: Tumor necrosis factor (Homo sapiens) (UniProt P01375); test: BSK_LPS_TNFa: BioMAP Diversity Plus: LPS Assay for Tumour Necrosis Factor alpha (TNFa) Biomarker Activity (AID 2283085); conditions: primary human HUVEC with PBMC; actives raise or lower the signal;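 for AC50: TNFa protein level quantified by ELISA in the co-culture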
Procedure, shortened: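 Primary human vascular co-culture of HUVEC and PBMC; TNFa ELISA 24 h after treatment, analysed as increase or decrease relative to DMSO control.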

[16] = read-out: Vascular cell adhesion molecule 1 (VCAM1), VCAM1 (gene 7412); test: BSK_LPS_VCAM1: BioMAP Diversity Plus: LPS Assay for Vascular cell adhesion molecule 1 (VCAM1) Biomarker Activity (AID 2283086); conditions: primary human HUVEC with PBMC; actives raise or lower the signal
Procedure, shortened: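 Primary human vascular co-culture (umbilical vein endothelium plus PBMC) stimulated with LPS received chemical; 24 h later VCAM-1 was read by ELISA. Overt cytotoxicity was assessed by sulforhodamine B staining of parallel cultures at the same time point.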

[17] = read-out: CD38, CD38 (gene 952); test: BSK_SAg_CD38: BioMAP Diversity Plus: SAg Assay for CD38 Biomarker Activity (AID 2283087); conditions: primary human HUVEC with PBMC; actives raise or lower the signal
Procedure, shortened: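 Fluorescence ELISA of cell-surface CD38 served as the read-out, with either increase or decrease fitted against DMSO controls. Cells were a human umbilical vein endothelium plus PBMC co-culture under SEB/TSST-1 stimulation, measured 24 h after dosing.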

[18] = read-out: CD40, CD40 (gene 958); test: BSK_SAg_CD40: BioMAP Diversity Plus: SAg Assay for CD40 Biomarker Activity (AID 2283088); conditions: primary human HUVEC with PBMC; actives raise or lower the signal
Procedure, shortened: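 Fluorescence ELISA read-out of CD40 from umbilical vein endothelium plus peripheral blood mononuclear cells, sampled 24 h after dosing. Values come from bidirectional curve fitting with DMSO as baseline.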

[19] = read-out: CD69, CD69 (gene 969); test: BSK_SAg_CD69: BioMAP Diversity Plus: SAg Assay for CD69 Biomarker Activity (AID 2283089); conditions: primary human HUVEC with PBMC; actives raise or lower the signal;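 for AC50: cell surface CD69 protein quantified by ELISA with fluorescence detection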
Procedure, shortened: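 Endothelial/PBMC co-culture; chemical added; 24 h incubation; CD69 ELISA with fluorescence detection; bidirectional fit vs DMSO.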

[20] = read-out: Interleukin-1 alpha (IL1a), IL1A (gene 3552); test: BSK_LPS_IL1a: BioMAP Diversity Plus: LPS Assay for Interleukin-1 alpha (IL1a) Biomarker Activity (AID 2283080); conditions: primary human HUVEC with PBMC; actives raise or lower the signal
Procedure, shortened: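 Measured: IL-1 alpha via ELISA at 24 h in LPS-activated human umbilical vein endothelium–PBMC co-culture. Baseline: DMSO, bidirectional fitting.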

Measured: AC50

Chain of Tumor necrosis factor (Homo sapiens) (P01375 whole entry, looked up): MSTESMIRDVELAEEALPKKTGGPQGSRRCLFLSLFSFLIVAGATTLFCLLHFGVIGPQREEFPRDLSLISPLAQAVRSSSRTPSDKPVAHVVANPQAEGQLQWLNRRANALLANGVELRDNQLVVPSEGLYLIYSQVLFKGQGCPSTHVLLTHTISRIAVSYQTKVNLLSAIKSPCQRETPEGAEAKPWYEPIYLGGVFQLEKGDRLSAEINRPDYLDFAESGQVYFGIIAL
Chain of E-selectin (Homo sapiens) (P16581 whole entry, looked up): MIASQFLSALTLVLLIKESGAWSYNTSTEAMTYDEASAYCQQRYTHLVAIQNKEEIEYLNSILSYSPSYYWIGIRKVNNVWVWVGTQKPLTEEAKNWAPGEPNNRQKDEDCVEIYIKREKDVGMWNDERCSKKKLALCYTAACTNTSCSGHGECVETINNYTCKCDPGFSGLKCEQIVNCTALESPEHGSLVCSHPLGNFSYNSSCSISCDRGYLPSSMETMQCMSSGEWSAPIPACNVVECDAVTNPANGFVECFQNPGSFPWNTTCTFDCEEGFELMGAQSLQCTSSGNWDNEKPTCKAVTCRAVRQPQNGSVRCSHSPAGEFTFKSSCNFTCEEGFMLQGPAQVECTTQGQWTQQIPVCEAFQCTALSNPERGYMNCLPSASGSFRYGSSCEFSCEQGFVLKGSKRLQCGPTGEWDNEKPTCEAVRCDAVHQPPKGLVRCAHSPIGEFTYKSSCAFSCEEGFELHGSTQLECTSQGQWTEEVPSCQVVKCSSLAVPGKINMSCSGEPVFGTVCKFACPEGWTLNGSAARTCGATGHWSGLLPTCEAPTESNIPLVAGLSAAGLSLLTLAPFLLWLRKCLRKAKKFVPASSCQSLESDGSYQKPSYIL

OB(O)O
inactive: [1] | [2] | [3] | [4] | [5] | [6] | [7] | [8] | [9] | [10] | [11] | [12] | [13] | [14] | [15] | [16] | [17] | [18] | [19]

CCCCCCC(C)OC(=O)COc1nc(F)c(Cl)c(N)c1Cl (centres undefined)
inactive: [4] | [5]
active: [1] 33.3 µM | [2] 31.6 µM | [3] 31.3 µM | [6] 20 µM | [7] 29.9 µM | [8] 30.7 µM | [9] 36.8 µM | [10] 38.4 µM | [11] 31 µM | [12] 20.3 µM | [13] 29.8 µM | [14] 35.9 µM | [15] 34.3 µM | [16] 30.8 µM | [17] 30.7 µM | [18] 29.5 µM | [19] 31 µM

COCCO
inactive: [1] | [3] | [5] | [6] | [7] | [8] | [9] | [10] | [11] | [12] | [13] | [14] | [15] | [16] | [17] | [18] | [19]
active: [1] 0.8 µM

CCN(CC)C(=O)c1cccc(C)c1
inactive: [1] | [2] | [3] | [4] | [5] | [6] | [7] | [8] | [9] | [10] | [20] | [11] | [12] | [13] | [14] | [15] | [16] | [17] | [18] | [19]

CC1(C)C(C=C(Cl)Cl)C1C(=O)OCc1cccc(Oc2ccccc2)c1 (centres undefined)
inactive: [1] | [3] | [4] | [5] | [6] | [7] | [8] | [20] | [11] | [14] | [15] | [16] | [17] | [18]
active: [9] 10 µM | [10] 6.14 µM | [12] 4.13 µM | [13] 4.63 µM | [19] 14.7 µM

CCOC(=O)[C@H](C)Oc1ccc(Oc2nc3ccc(Cl)cc3o2)cc1
inactive: [1] | [3] | [4] | [5] | [6] | [7] | [8] | [9] | [10] | [20] | [11] | [13] | [14] | [15] | [16] | [18] | [19]
active: [12] 8.85 µM | [17] 29.9 µM
